Laboratory results reported in PubChem BioAssay AID488890 (Southern Research Specialized Biocontainment Screening …, 2010).
Among all 320,000 compounds or so, about 1,300 (0.41%) were called active. Inconclusive results (about 3%) are left out. The rule behind the calls is not given here. A selection follows. Results with a measured potency or affinity are listed apart.

Assay: growth inhibition of non-replicating M. tuberculosis (AID 488890);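 note: plate controls were DMSO cells for no effect and high antibiotic wells for full effect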
Settings: Mycobacterium tuberculosis non-replicating, at 25 µM, stronger effect = higher value
Molecule O=C/C(=C\Nc1ccc(Cl)cn1)c1nc2cc(Cl)ccc2o1 has an inhibition of 58.2%.
Molecule COc1ccc(-c2cc3ccc(OCC(N)=O)cc3oc2=O)cc1OC has an inhibition of 17.8%.
In the case of CC(Oc1ccc2cc(-c3ccccc3)c(=O)oc2c1)C(=O)NCC1CCC(C(=O)O)CC1 (stereo not given), the inhibition is reported as 4.91%.
For CC(=O)COc1ccc2c(-c3cccc([N+](=O)[O-])c3)cc(=O)oc2c1, the inhibition was -17.4%.
COc1ccc(-c2cc3ccc(OC(C)C(=O)O)cc3oc2=O)cc1 (stereo not given) gave an inhibition of -4.62%.
COc1ccc(-c2cc3ccc(OCC(C)=O)cc3oc2=O)cc1 showed an inhibition of 15.4%.
In the case of COC(=O)C(C)Oc1ccc2c(-c3cccc([N+](=O)[O-])c3)cc(=O)oc2c1 (stereo not given), the inhibition is reported as 67.4%.
With COc1ccc(-c2cc(=O)oc3cc(OCC(C)=O)ccc23)cc1 the inhibition was 36.8%.
Molecule COc1ccc(-c2cc(=O)oc3cc(OCC(=O)N(C)C)ccc23)cc1 has an inhibition of -18.8%.
Work on NS(=O)(=O)c1ccc(CCNC(=O)c2cccc(S(=O)(=O)N3CCCC3)c2)cc1 yielded an inhibition of 17.3%.
For S=c1[nH]nc(C2CCCCC2)n1/N=C/c1cccc(Br)c1, the inhibition was -5.05%.
O=C(c1ccco1)N1CCN(S(=O)(=O)c2ccc(Cl)cc2)CC1 gave an inhibition of -7.62%.
COCCCNC(=O)Nc1ccc(F)cc1F gave an inhibition of -3.58%.
Work on NC(=O)COc1cc2oc(=O)c3c(c2cc1Cl)CCCC3 yielded an inhibition of -1.26%.
Molecule CCN(CC)C(=O)c1sc(N)c(C(=O)OC(C)C)c1C has an inhibition of 29.4%.
Molecule O=C(O)C1CC=CCC1C(=O)c1ccccc1 (stereo not given) has an inhibition of -2.95%.
Molecule O=c1cccccc1NN=C1CCCCCC1 has an inhibition of 15.8%.
Molecule CCOC(=O)c1sc(NC(=O)CSc2n[nH]c(C)n2)nc1C has an inhibition of 23.3%.
Molecule CC(=C/c1ccco1)/C=N/NC(=O)c1ccncc1 has an inhibition of 52.5%.
Molecule C/C(=N\Nc1nc(-c2ccccc2O)nc2ccccc12)c1ccccc1 has an inhibition of 7.99%.
Work on CC(C)CCC(C(=O)O)C(C)CC(=O)Nc1ccn(-c2ccccc2)n1 (stereo not given) yielded an inhibition of -10%.
CSCCC(NC(=O)COc1ccccc1)C(=O)N(C)Cc1cccc(F)c1 (stereo not given) gave an inhibition of 23.5%.
With CCN(CC)C(=O)COc1ccc2c(-c3ccccc3)cc(=O)oc2c1 the inhibition was -10%.
O=C(O)COc1ccc2c(-c3ccccc3)cc(=O)oc2c1 gave an inhibition of -4.18%.
Work on Cc1ccc(NC(=O)CN(C)C(=O)CSc2ccccc2F)cc1 yielded an inhibition of 1.97%.
For COc1ccc(C(CNC(=O)c2c(C)nn(Cc3ccccc3)c2Cl)N2CCOCC2)cc1 (stereo not given), the inhibition was 11.7%.
Molecule O=C(COc1ccc(C(=O)c2ccccc2)cc1)NC1CCCCCC1 has an inhibition of 55.6%.
In the case of COc1ccc(OCCC(=O)OCC(=O)NC2CCCCCCC2)cc1, the inhibition is reported as 42.5%.
For O=C(COc1ccccc1)NCC(=O)NC1CCCCC1, the inhibition was 3.74%.
COc1ccc(OCCC(=O)OCC(=O)NC2CCCCC2)cc1 showed an inhibition of 39.1%.
CCOc1ccc(CCNC(=O)CCc2nnc3ccc(N4CCCCC4)nn23)cc1OCC gave an inhibition of 20.8%.
Cc1cccc[n+]1C1C(c2ccccc2)C(C#N)=C(C(=C=[N-])C#N)NC1(O)C1CC1 (stereo not given) showed an inhibition of 17.4%.
For COC(=O)c1ccc(CN2CCN(C3CCCCC3)C(CCO)C2)cc1 (stereo not given), the inhibition was -2.17%.
For CCOC(=O)[C@@H]1[C@H]2COc3ccc(Br)cc3[C@H]2N2C(=O)N(c3ccc(C(F)(F)F)cc3)C(=O)[C@]12C, the inhibition was 37.9%.
O=C(c1ccc(Cl)s1)N1CCCC1 gave an inhibition of 31%.
Work on O=C(c1ccc(Br)s1)N1CCCC1 yielded an inhibition of 46.3%.
Molecule Cc1ccc(NC(=O)CCC(=O)Nc2nnc(C3CCCCC3)s2)cc1 has an inhibition of -1.2%.
NC(=NCCc1ccccc1)NS(=O)(=O)c1ccc2ccccc2c1 showed an inhibition of 51.5%.
Work on CCC(CO)N=CC1=C(O)C(C(=O)c2ccccc2)CCC1=O (stereo not given) yielded an inhibition of 4.93%.
Work on CC(=O)Nc1ccc(NC(=O)CSc2nnc(-c3cc4ccccc4o3)n2C)cc1 yielded an inhibition of -4.95%.
COc1cccc2nc3cc(C)c(C)cc3nc12 gave an inhibition of 39.2%.
With COc1cc(C(=O)O)c2ccccc2n1 the inhibition was -12.4%.
With CC(CNC(=O)CN1C(=O)C(=O)N(C2CCCC2)C1=O)c1ccccc1 (stereo not given) the inhibition was 21.6%.
Molecule O=C(O)C1=NN(c2ccccc2)C(=O)CC1 has an inhibition of 1.61%.
In the case of CCOc1cc(CNCCO)cc(Br)c1OCc1cccs1, the inhibition is reported as 73.5%.
Work on COc1cc(CNCCO)cc(Br)c1OCc1ccccc1 yielded an inhibition of 28.5%.
With CCOc1cc(CNCCO)cc(Br)c1OCc1ccccc1 the inhibition was 75.9%.
COc1cc(CNCCO)cc(Br)c1OCc1ccccc1Cl gave an inhibition of 79%.
COCCNC(=O)COc1coc(CN2CCN(Cc3ccccc3)CC2)cc1=O showed an inhibition of 0.19%.
Work on CCOc1ccc2oc(C(=O)NNC(=O)c3csc(N4CCOCC4)n3)c(C)c2c1 yielded an inhibition of 75.8%.
For Cc1cccc(C(=O)NNC(=O)c2csc(N3CCOCC3)n2)c1C, the inhibition was -2.47%.
For CC1(C)CC(=O)C(N=Nc2cccc([N+](=O)[O-])c2)=C(O)C1, the inhibition was -5.61%.
With CCN(N=Nc1cccc([N+](=O)[O-])c1)c1cccc([N+](=O)[O-])c1 the inhibition was -3.89%.
In the case of COCC(C)n1c(SCC(=O)N2CCOCC2)nc2ccccc2c1=O (stereo not given), the inhibition is reported as 3.46%.
CCC(C)[C@H](NC(=O)[C@@H]1CSC2c3ccccc3C(=O)N21)C(=O)N1CCCCC1 (stereo not given in full) showed an inhibition of 12.4%.
In the case of O=C(CSc1nnc(-c2ccncc2)o1)c1cccc([N+](=O)[O-])c1, the inhibition is reported as 70.5%.
Molecule COc1ccc(-c2nnc(SCC#CCO)o2)cc1OC has an inhibition of 45.7%.
Molecule O=C(CSc1nnc(-c2ccc(O)cc2)o1)Nc1ccccc1 has an inhibition of 63.5%.
In the case of Oc1ccc(-c2nnc(SCc3ccccc3)o2)cc1, the inhibition is reported as 77.5%.
For OCC#CCSc1nnc(-c2ccncc2)o1, the inhibition was 23.9%.
Work on CCSc1nnc(-c2ccncc2)o1 yielded an inhibition of 0.24%.
Cc1ccc(C(=O)CSc2nnc(-c3ccccc3)o2)cc1 gave an inhibition of 64.9%.
Molecule O=C(O)c1ccc(-c2nnc(-c3ccc([N+](=O)[O-])cc3)o2)cc1 has an inhibition of -2.79%.
In the case of CCOCCCNC(=O)c1cc2c(s1)-c1ccccc1SC2, the inhibition is reported as 9.76%.
Work on CC(=O)Nc1nccc(-c2cc(-c3ccccc3)no2)n1 yielded an inhibition of 2.66%.
Work on COc1ccccc1N(CC(O)Cn1c2ccccc2c2ccccc21)S(=O)(=O)c1ccccc1 (stereo not given) yielded an inhibition of 31.5%.
With Cc1ccccc1C(=O)NNC(=O)c1ccc2nc[nH]c2c1 the inhibition was 8.7%.
In the case of COc1ccc(S(=O)(=O)Nc2cccc3c2O[C@H](CN(C)S(=O)(=O)c2ccc(Cl)cc2)[C@H](C)CN([C@H](C)CO)C3=O)cc1, the inhibition is reported as 51.4%.
With O=c1c2ccccc2ncn1-c1ccc(Cl)c(Cl)c1 the inhibition was 1.67%.
COc1cc(Cl)cc(C=O)c1OCC(=O)O gave an inhibition of 8.45%.
With COc1ccc(CCNC(=O)C2CCCN2C(=O)Nc2ccc(Cl)cc2)cc1OC (stereo not given) the inhibition was 20.8%.
Cc1ccc(CSc2nnc(-c3cccc4ccccc34)o2)cc1 gave an inhibition of 14.4%.
In the case of Cc1ccccc1-c1nnc(SCC#N)o1, the inhibition is reported as 15.7%.
Molecule C=CCSc1nnc(-c2cccc3ccccc23)o1 has an inhibition of 5.5%.
Molecule C#CCSc1nnc(-c2sc3ccccc3c2Cl)o1 has an inhibition of 71.8%.
